In PubChem BioAssay one finds z-score and inhibition data, which are given here for 39 compounds.

By inhibition is commonly meant the relative decrease from the control value, in per cent.

Where “and” joins values, the source holds several entries; their conditions need not be identical. Equal values may be shown once. Calls of active or inactive are those of the source.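 Rule for the calls, unless noted: active = z-score of at least 1.8 in each of two replicates, scored against plate mean and spread of sample wells; inactive = the rest.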

The first assay is described as follows: viability rescue of complex I mutant cybrids, primary screen, cell-based, galactose medium, ATP luminescence (AID 1645843).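 Note: positive z means more ATP and so rescue of galactose-driven cybrid death.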 The note with it: complex I mutant cybrid cells, 72 h, stronger effect = higher value.
With `Cn1nc(NC(=O)Cn2cc(-c3nccc4occc34)cn2)c2ccccc21`, the z-score was -0.345 (inactive).

As to `Cc1nn(C)cc1-c1ccnc(N2CCCN(c3ccc(F)cc3)CC2)n1`, the z-score is 0.77 (inactive).

Consider `O=c1c2nccnc2ncn1Cc1scnc1-c1ccccc1`, for which the z-score is -0.445 (inactive).

As to `Nc1nc(Nc2cccc(Cl)c2)sc1C(=O)c1ccc(F)cc1`, the z-score was -2.28 (inactive).

For the compound `O=c1[nH]cnc2c1ncn2C1CCC(CO)O1` (configuration not stated), the z-score was 0.465 (inactive).

`Cn1nc(C(C)(C)C)cc1NC(=O)Nc1ccc(Cl)cc1`: the z-score is 0.155 (inactive).

For the compound `O=C1CN(c2ncnc3sccc23)CCN1Cc1cccc(F)c1`, the z-score is 3.78 (active).

As for `Nc1nc(Cl)nc2c1ncn2C1CC(O)C(CO)O1` (configuration not stated), the z-score is -1.71 (inactive).

For the compound `CC(=O)NCCc1ccc(S(N)(=O)=O)cc1`, the z-score is -0.065 (inactive).

As for `CC(C)(C)c1cn(C2CCN(C(=O)c3cnc4ccccc4n3)CC2)nn1`, the z-score is -0.44 (inactive).

Turning to `Nc1nc(NCc2ccncc2)c2cn[nH]c2n1`, the z-score is -0.535 (inactive).

As to `CN1CCN(Cc2cccc(Oc3ccccc3)c2)CC1CCO` (configuration not stated), the z-score was -0.55 (inactive).

With `Cc1ccc(CN2CCN(c3ncnc4sccc34)CC2=O)cc1`, the z-score is 3.8 (active).

In the case of `O=C(O)c1ccc(-c2ccc([N+](=O)[O-])cc2Cl)o1`, the z-score was 0.255 (inactive).

For the compound `NC(=O)c1ccccc1-c1cccc2ccccc12`, the z-score is -0.38 (inactive).

Turning to `C=CCn1cc(-c2nc3c([nH]2)c(-c2cccnc2)nn3C)c(C)n1`, the z-score is -0.47 (inactive).

Consider `CCN(CCc1ccccn1)C(=O)c1cc(-c2cnc(N)nc2)nc2c(C)cccc12`, for which the z-score was 0.51 (inactive).

Regarding `COc1ncccc1C(=O)N1CCOc2ccccc21`, the z-score is -0.395 (inactive).

Turning to `Cc1nnc(NC(=O)NCC(c2ccccc2)c2ccccc2)s1`, the z-score is 1.01 (inactive).

Regarding `COC(=O)CN1CCN(c2ncnc3sccc23)C(C)C1=O` (configuration not stated), the z-score is -0.055 (inactive).

`COc1cccc(Cc2noc(-c3nccc4ccccc34)n2)c1`: the z-score is -0.1 (inactive).

For `COc1ccc2c(c1)CCN(C(=O)Nc1n[nH]c(-c3ccccc3F)n1)C2`, the z-score was 0.16 (inactive).

As to `O=C(O)c1cnc(-c2ccccc2)[nH]1`, the z-score was 0.375 (inactive).

Consider `O=C(c1cccc(=O)[nH]1)N(Cc1cccnc1)Cc1ccc2c(c1)OCO2`, for which the z-score is -0.17 (inactive).

Regarding `CCN(CC)C(=O)c1c(NC(=O)c2cccs2)sc2c1CCCC2`, the z-score is -0.49 (inactive).

Take `O=C(O)c1ccc(-c2ccccc2C(F)(F)F)o1`: the z-score was 0.155 (inactive).

For `COc1cc(F)c(-c2nc3c(cnn3Cc3cccs3)[nH]2)c(F)c1`, the z-score was 2.49 (active).

Take `CN(C)CCc1c[nH]c2ccc(CC3COC(=O)N3)cc12` (configuration not stated): the z-score is 0.625 (inactive).

Turning to `NC(N)=NC(N)=Nc1cc(C(F)(F)F)ccc1Cl`, the z-score is -1.95 (inactive).

`O=C(O)CCc1c[nH]c2ccccc12`: the z-score is 0.56 (inactive).

As for `Cn1nc(-c2cccnc2)c2[nH]c(-c3ccccc3OC(F)F)nc21`, the z-score was 0.095 (inactive).

`Nc1ccn(C2CCC(CO)O2)c(=O)n1` (configuration not stated): the z-score was 0.445 (inactive).

In the case of `C=CCNC(=O)c1cccnc1-c1ccc(OC)c2ncccc12`, the z-score is -0.545 (inactive).

For the compound `OCCCc1cn(CC2CCN(c3ncnc4nc[nH]c34)CC2)nn1`, the z-score is -0.565 (inactive).

Regarding `O=C(O)CNC(=O)Cc1c[nH]c2ccccc12`, the z-score is -0.545 (inactive).

With `CC(=O)NCC1CN(c2ccc(N3CCOCC3)c(F)c2)C(=O)O1` (configuration not stated), the z-score is 0.65 (inactive).

`CSCCC(NC(C)=O)C(=O)O` (configuration not stated): the z-score is 0.53 (inactive).

For `O=C1CN(c2ncnc3nc[nH]c23)CCN1CCc1ccccc1`, the z-score was -0.58 (inactive).

As to `CCn1ncc(NC(=O)Cn2cc(-c3cccc(-n4cccn4)c3)cn2)n1`, the z-score is -0.505 (inactive).

A short description of the next assay: LFS_MB_P medulloblastoma growth inhibition, cell-based, chromothripsis tumors, cisplatin or BGB combos (AID 1671449; in the data active = inhibition above about 80%;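 note: cells exposed for 96 hours; 0% = vehicle DMSO and 100% = killing by high DMSO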). The note with it: LFS_MB_P medulloblastoma cells, at 0.5 µM, stronger effect = higher value.
Take `O=c1[nH]cnc2c1ncn2C1CCC(CO)O1` (configuration not stated): the inhibition is -32.9% (inactive).

Consider `Nc1nc(Cl)nc2c1ncn2C1CC(O)C(CO)O1` (configuration not stated), for which the inhibition is -16% (inactive) and 3.33% (inactive).

Turning to `Nc1ccn(C2CCC(CO)O2)c(=O)n1` (configuration not stated), the inhibition is -21% (inactive).

The same assay, now with this note: LFS_MB_P medulloblastoma cells, measured here: combination with BGB IC20, at 0.005 µM.
In the case of `O=c1[nH]cnc2c1ncn2C1CCC(CO)O1` (configuration not stated), the inhibition is -16.1%.

In the case of `Nc1nc(Cl)nc2c1ncn2C1CC(O)C(CO)O1` (configuration not stated), the inhibition is -14.4% and 7.64%.

For `Nc1ccn(C2CCC(CO)O2)c(=O)n1` (configuration not stated), the inhibition was -12.9%.

The same assay, now with this note: LFS_MB_P medulloblastoma cells, measured here: combination with BGB IC40, at 0.005 µM.
Consider `O=c1[nH]cnc2c1ncn2C1CCC(CO)O1` (configuration not stated), for which the inhibition is -29.5%.

With `Nc1nc(Cl)nc2c1ncn2C1CC(O)C(CO)O1` (configuration not stated), the inhibition was -28.7% and 21.8%.

Regarding `Nc1ccn(C2CCC(CO)O2)c(=O)n1` (configuration not stated), the inhibition was 8.5%.

Staying with this assay, now noted: LFS_MB_P medulloblastoma cells, measured here: combination with BGB IC40, at 0.05 µM.
Consider `O=c1[nH]cnc2c1ncn2C1CCC(CO)O1` (configuration not stated), for which the inhibition is -24.5%.

As for `Nc1nc(Cl)nc2c1ncn2C1CC(O)C(CO)O1` (configuration not stated), the inhibition is -54.9% and 15%.

For the compound `Nc1ccn(C2CCC(CO)O2)c(=O)n1` (configuration not stated), the inhibition was -10.6%.

The same assay, now with this note: LFS_MB_P medulloblastoma cells, measured here: combination with cisplatin, at 0.5 µM, stronger effect = higher value.
Consider `O=c1[nH]cnc2c1ncn2C1CCC(CO)O1` (configuration not stated), for which the inhibition is -38.2%.

With `Nc1nc(Cl)nc2c1ncn2C1CC(O)C(CO)O1` (configuration not stated), the inhibition was -23.7% and 50.7%.

As to `Nc1ccn(C2CCC(CO)O2)c(=O)n1` (configuration not stated), the inhibition is -35%.

Staying with this assay, now noted: LFS_MB_P medulloblastoma cells, measured here: combination with cisplatin, at 5 µM, stronger effect = higher value.
As for `O=c1[nH]cnc2c1ncn2C1CCC(CO)O1` (configuration not stated), the inhibition was -16.6%.

Turning to `Nc1nc(Cl)nc2c1ncn2C1CC(O)C(CO)O1` (configuration not stated), the inhibition was 76.7% and 86.2%.

Take `Nc1ccn(C2CCC(CO)O2)c(=O)n1` (configuration not stated): the inhibition is -13%.
